{
  "source": "PubChem BioAssay AID977611",
  "origin": "cited, not measured here",
  "assay": "PubChem AID 977611",
  "details": "PDB protein-ligand complexes, literature Kd",
  "note": "In all, about 3,900 compounds went through this assay and about 3,900 (100%) were called active. Cut-off not given; nearly all actives show Kd up to about 4200 µM. The set was probably picked from earlier hits. The list shows a part of the results. Bridge positions count the residues as written; N and C are the ends. Square brackets hold non-standard residues; d marks the D form. Peptide text beside a SMILES is read from it. Orn(CH(NH2)2) = NC(N)NCCC[C@H](N)C(=O)O",
  "data": [
    {"compound": "O=C1N=C(N=Nc2c(O)[nH]c3ccc(S(O)(O)O)cc23)S/C1=C\\c1ccco1", "values": [
      {"measurement": "Kd", "setting": "protein: NUCLEOCAPSID PROTEIN P7, PDB entry 2m3z", "value": "0.27 µM (active)"}
    ]},
    {"compound": "Oc1ccc2c3c1O[C@H]1c4[nH]c5ccccc5c4C[C@@]4(O)[C@@H](C2)N(CC2CC2)CC[C@]314", "values": [
      {"measurement": "Kd", "setting": "protein: Soluble cytochrome b562, Delta-type opioid receptor chimeric protein, PDB entry 4n6h", "value": "0.00052 µM (active)"}
    ]},
    {"compound": "H-SSKPDIVG-OH", "values": [
      {"measurement": "Kd", "setting": "protein: NprR, PDB entry 4gpk", "value": "0.03 µM (active)"}
    ]},
    {"compound": "H-SPSGVFTFG-OH", "values": [
      {"measurement": "Kd", "setting": "protein: Capsid protein p24, PDB entry 4u0c", "value": "49 µM (active)"},
      {"measurement": "Kd", "setting": "protein: Gag polyprotein, PDB entry 4u0d", "value": "49 µM (active)"}
    ]},
    {"compound": "H-KHWVYY-OH", "values": [
      {"measurement": "Kd", "setting": "PDB entry 1abt", "value": "1.4 µM (active)"}
    ]},
    {"compound": "CC(C)[C@H](NC(=O)[C@H](CO[P+](O)(O)O)NC(=O)[C@H](Cc1cnc[nH]1)NC(=O)[C@@H](N)Cc1ccc(O)cc1)C(=O)N[C@H](C(=O)N[C@@H](CCCNC(N)N)C(=O)N[C@@H](Cc1ccc(O)cc1)C(=O)N[C@@H](C)C(=O)O)C(C)C", "values": [
      {"measurement": "Kd", "setting": "protein: MOB kinase activator 1A, PDB entry 4jiz", "value": "2.4 µM (active)"}
    ]},
    {"compound": "OC[C@H]1O[C@@H](S[C@@H]2O[C@H](CO)[C@H](O)[C@H](O)[C@H]2O)[C@H](O)[C@@H](O)[C@H]1O", "values": [
      {"measurement": "Kd", "setting": "protein: Galectin-3, PDB entry 4jc1", "value": "50 µM (active)"}
    ]},
    {"compound": "OC[C@H]1O[C@@H](S[C@@H]2O[C@H](CO)[C@H](O)[C@H](O)[C@@H]2O)[C@@H](O)[C@@H](O)[C@H]1O", "values": [
      {"measurement": "Kd", "setting": "protein: Galectin-3, PDB entry 4jck", "value": "4300 µM (active)"}
    ]},
    {"compound": "O=c1cccc2n1C[C@@H]1CNC[C@H]2C1", "values": [
      {"measurement": "Kd", "setting": "protein: Aplysia californica acetylcholine-binding protein (AChBP), PDB entry 4AFO", "value": "1.64 µM (active)"},
      {"measurement": "Kd", "setting": "protein: Aplysia californica acetylcholine-binding protein (AChBP), PDB entry 4bqt", "value": "1.64 µM (active)"}
    ]},
    {"compound": "O=C1C(=O)N(c2ccc(Cl)c(C(=O)O)c2)[C@@H](c2cc(Br)cs2)/C1=C(\\O)c1ccccc1", "values": [
      {"measurement": "Kd", "setting": "protein: Polymerase cofactor Ebola virus VP35, PDB entry 4ibe", "value": "70.6 µM (active)"}
    ]},
    {"compound": "Cc1ccc(N2C(=O)C(=O)/C(=C(/O)c3ccccc3)[C@@H]2c2cc(Br)cs2)cc1C(=O)O", "values": [
      {"measurement": "Kd", "setting": "protein: Polymerase cofactor Ebola virus VP35, PDB entry 4ibd", "value": "215 µM (active)"}
    ]},
    {"compound": "O=C(O)[C@H]1C2CCC(CC2)[C@@H]1Nc1nc(-c2c[nH]c3ncc(F)cc23)ncc1F", "values": [
      {"measurement": "Kd", "setting": "protein: Influenza polymerase basic protein 2 (PB2), PDB entry 4p1u", "value": "0.003 µM (active)"}
    ]},
    {"compound": "O=C(O)Cc1ccc(N2C(=O)C(=O)/C(=C(/O)c3ccccc3Cl)[C@@H]2c2ccccc2Cl)cc1", "values": [
      {"measurement": "Kd", "setting": "protein: Polymerase cofactor Ebola virus VP35, PDB entry 4ibc", "value": "1050 µM (active)"}
    ]},
    {"compound": "O=C(O)c1cccc(N2C(=O)C(O)=C(C(=O)c3ccc(Cl)s3)[C@@H]2c2cc(Cl)c3c(c2)OCO3)c1", "values": [
      {"measurement": "Kd", "setting": "protein: Polymerase cofactor Ebola virus VP35, PDB entry 4ibk", "value": "50.4 µM (active)"}
    ]},
    {"compound": "Cc1cccc(/C(O)=C2\\C(=O)C(=O)N(c3ccc(CC(=O)O)cc3)[C@H]2c2cc(Cl)c3c(c2)OCO3)c1", "values": [
      {"measurement": "Kd", "setting": "protein: Polymerase cofactor Ebola virus VP35, PDB entry 4ibg", "value": "108 µM (active)"}
    ]},
    {"compound": "O=C1C(=O)N(c2cccc(C(=O)O)c2)[C@@H](c2cc(Cl)c3c(c2)OCO3)/C1=C(\\O)c1cccc(C(F)(F)F)c1", "values": [
      {"measurement": "Kd", "setting": "protein: Polymerase cofactor Ebola virus VP35, PDB entry 4ibi", "value": "73 µM (active)"}
    ]},
    {"compound": "O=C1C(=O)N(c2cccc(C(=O)O)c2)[C@@H](c2cccc(C(F)(F)F)c2)/C1=C(\\O)c1cccc(C(F)(F)F)c1", "values": [
      {"measurement": "Kd", "setting": "protein: Polymerase cofactor Ebola virus VP35, PDB entry 4ibj", "value": "47 µM (active)"}
    ]},
    {"compound": "CCN1c2cc(N)ccc2-c2ccc(N)cc2[C@H]1c1ccccc1", "values": [
      {"measurement": "Kd", "setting": "protein: Putative regulatory protein, PDB entry 3vvy", "value": "14.6 µM (active)"}
    ]},
    {"compound": "CO[C@@H]1O[C@@H](C)[C@@H](O)[C@@H](O)[C@@H]1O", "values": [
      {"measurement": "Kd", "setting": "protein: Ralstonia solanacearum fucose-binding lectin protein, PDB entry 4csd", "value": "1.23 µM (active)"}
    ]},
    {"compound": "Nc1c(O)n(Cc2ccccc2)c(=O)[nH]c1=O", "values": [
      {"measurement": "Kd", "setting": "protein: Glucose-1-phosphate thymidylyltransferase (RmlA), PDB entry 3zll", "value": "0.395 µM (active)"},
      {"measurement": "Kd", "setting": "protein: Glucose-1-phosphate thymidylyltransferase (RmlA), PDB entry 4AS6", "value": "0.395 µM (active)"}
    ]},
    {"compound": "C[C@@H](O)[C@H](NC(=O)[C@@H]1CCCN1C(=O)[C@H](CO[P+](O)(O)O)NC(=O)[C@@H](N)Cc1ccc(O)cc1)C(=O)N[C@@H](CO)C(=O)N1CCC[C@H]1C(=O)O", "values": [
      {"measurement": "Kd", "setting": "protein: CTD INTERACTING DOMAIN of RNA processing factor SCAF8, PDB entry 3d9n", "value": "90 µM (active)"}
    ]},
    {"compound": "C[C@@H](O)[C@H](NC(=O)[C@@H]1CCCN1C(=O)[C@H](CO)NC(=O)[C@@H](N)Cc1ccc(O)cc1)C(=O)N[C@@H](CO[P+](O)(O)O)C(=O)N1CCC[C@H]1C(=O)N[C@@H](CO)C(=O)O", "values": [
      {"measurement": "Kd", "setting": "protein: CTD INTERACTING DOMAIN of RNA processing factor SCAF8, PDB entry 3d9m", "value": "330 µM (active)"}
    ]},
    {"compound": "C[C@H](Nc1nc(-c2c[nH]c3ncc(Cl)cc23)ncc1F)C(=O)N(C)C", "values": [
      {"measurement": "Kd", "setting": "protein: Influenza polymerase basic protein 2 (PB2), PDB entry 4ncm", "value": "0.1 µM (active)"}
    ]},
    {"compound": "CC(C)[C@H](NC(=O)[C@H](Cc1c[nH]c2ccccc12)NC(=O)[C@H](Cc1c[nH]cn1)NC(=O)[C@H](CCCCN)NC(=O)[C@H](Cc1c[nH]c2ccccc12)NC(=O)CNC(=O)[C@H](CCCNC(N)N)NC(=O)[C@@H](N)Cc1ccc(O)cc1)C(=O)N[C@@H](Cc1ccc(O)cc1)C(=O)N[C@@H](Cc1ccc(O)cc1)C(=O)N[C@H](C(=O)N[C@H]1CSSC[C@@H](C(=O)N2CCC[C@H]2C(=O)N[C@@H](CC(=O)O)C(=O)N[C@H](C(=O)N2CCC[C@H]2C(=O)N[C@@H](Cc2ccc(O)cc2)C(=O)O)[C@H](C)O)NC1=O)[C@@H](C)O", "values": [
      {"measurement": "Kd", "setting": "PDB entry 1idg", "value": "0.065 µM (active)"}
    ]},
    {"compound": "CC(C)[C@H](NC(=O)[C@H](Cc1c[nH]c2ccccc12)NC(=O)[C@H](Cc1c[nH]cn1)NC(=O)[C@H](CCCCN)NC(=O)[C@H](Cc1c[nH]c2ccccc12)NC(=O)CNC(=O)[C@H](CCCNC(N)N)NC(=O)[C@@H](N)Cc1ccc(O)cc1)C(=O)N[C@@H](Cc1ccc(O)cc1)C(=O)N[C@@H](Cc1ccc(O)cc1)C(=O)N[C@H](C(=O)N[C@H]1CSSC[C@@H](C(=O)N2CCC[C@H]2C(=O)N[C@@H](CC(=O)O)C(=O)N[C@H](C(=O)N2CCC[C@H]2C(=O)N[C@@H](Cc2ccc(O)cc2)C(=O)O)[C@@H](C)O)NC1=O)[C@@H](C)O", "note": "(H-Y[Orn(CH(NH2)2)]GWKHWVYYTCCPDTPY-OH; disulfide 12-13)", "values": [
      {"measurement": "Kd", "setting": "protein: Cbtx, PDB entry 1lxh", "value": "0.065 µM (active)"}
    ]},
    {"compound": "C[C@H](CC(=O)O)c1n[nH]c2nc(N)[nH]c(=O)c2c1=O", "values": [
      {"measurement": "Kd", "setting": "protein: Dihydropteroate Synthase, PDB entry 4d8z", "value": "0.51 µM (active)"}
    ]}
  ]
}
